# Reference: the supplement of paper PMC8728848
# This is one part of a sample in which the strongest signals are shown more often than they occur.
# B1: Ecp6 (Cladosporium fulvum), B3VBK9 (protein)
# chain: MQSMILFAAALMGAAVNGFVLPRTDDPDCETKATDCGSTSNIKYTVVKGDTLTSIAKKFKSGICNIVSVNKLANPNLIELGATLIIPENCSNPDNKSCVSTPAEPTETCVPGLPGSYTIVSGDTLTNISQDFNITLDSLIAANTQIENPDAIDVGQIITVPVCPSSQCEAVGTYNIVAGDLFVDLAATYHTTIGQIKALNNNVNPSKLKVGQQIILPQDCKNVTTAVA
# Key:
# Assay in all cases: glycan array binding signal (z-score within array); higher = stronger binding
# Conditions in all cases: glycan notation: IUPAC condensed, linker removed
# [1] = molecular target: GlcNAc(b1-4)GlcNAc(b1-4)GlcNAc(b1-4)GlcNAc(b1-4)GlcNAc
# How it was run: (§1)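 From the Consortium for Functional Glycomics database, 3228 arrays were curated, keeping only those whose protein sequence was available. Binding is given as a within-array Z-score averaged across arrays sharing a protein sequence and across linkers. Negative Z-scores can be read as non-binding.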
# [2] = molecular target: GlcNAc(b1-4)GlcNAc(b1-4)GlcNAc(b1-4)GlcNAc(b1-4)GlcNAc(b1-4)GlcNAc
# How it was run: as §1
# [3] = molecular target: GlcNAc(b1-4)[GlcNAc(b1-6)]GalNAc
# How it was run: as §1
# [4] = molecular target: Man(a1-3)[Man(a1-6)]Man(b1-4)GlcNAc(b1-4)GlcNAc
# How it was run: as §1
# [5] = molecular target: Neu5Ac(a2-3)Gal(b1-3)GalNAc
# How it was run: as §1
# [6] = molecular target: Neu5Ac(a2-3)Gal(b1-4)[Fuc(a1-3)]GlcNAc
# How it was run: as §1
# [7] = molecular target: Neu5Ac(a2-3)Gal(b1-4)[Fuc(a1-3)]GlcNAc(b1-3)GalNAc
# How it was run: as §1
# [8] = molecular target: Neu5Ac(a2-3)Gal6S(b1-4)[Fuc(a1-3)]GlcNAc
# How it was run: as §1
# [9] = molecular target: Neu5Ac(a2-3)GalNAc(b1-4)GlcNAc
# How it was run: as §1
# Neu5Ac(a2-6)Gal(b1-4)Glc = molecular target: Neu5Ac(a2-6)Gal(b1-4)Glc
# How it was run: as §1
# [10] = molecular target: Neu5Ac(a2-6)GalNAc(b1-4)GlcNAc
# How it was run: as §1
binder,measurement,setting,value
B1,glycan array binding signal (z-score),[1],13
same,glycan array binding signal (z-score),[2],10.7
same,glycan array binding signal (z-score),[3],-0.103
same,glycan array binding signal (z-score),[4],-0.085
same,glycan array binding signal (z-score),[5],-0.099
same,glycan array binding signal (z-score),[6],-0.099
same,glycan array binding signal (z-score),[7],-0.004
same,glycan array binding signal (z-score),[8],-0.073
same,glycan array binding signal (z-score),[9],-0.052
same,glycan array binding signal (z-score),Neu5Ac(a2-6)Gal(b1-4)Glc,-0.096
same,glycan array binding signal (z-score),[10],-0.063
